Experimental data as given in PubChem BioAssay (NCI).
This is part of a sample that, as a whole, favours compounds with a hit. Of some 83,000 tested, about 20% had one in any assay.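 Cells were grown in 96-well plates and exposed to the test compound at a single concentration for 48 hours; results are reported as percent growth, with values below 10 considered active.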 Calls of active or inactive are those of the source.

Columns and labels:
Test in all cases: NCI-60 one-dose screen, 48 h (100 = growth as untreated, 0 = no growth, -100 = all killed)
Conditions in all cases: 10 µM unless noted
NCI-H23 lung = test system: NCI-H23 lung
NCI-H226 lung = test system: NCI-H226 lung
NCI-H322M lung = test system: NCI-H322M lung
HOP-62 NSCLC = test system: HOP-62 NSCLC
NCI-H460 lung = test system: NCI-H460 lung
HOP-92 NSCLC = test system: HOP-92 NSCLC
NCI-H522 lung = test system: NCI-H522 lung
A549/ATCC NSCLC = test system: A549/ATCC NSCLC
786-0 renal = test system: 786-0 renal
DU-145 prostate = test system: DU-145 prostate
K-562 leukemia = test system: K-562 leukemia
MALME-3M melanoma = test system: MALME-3M melanoma
MDA-MB-231 breast = test system: MDA-MB-231 breast
RXF 393 renal = test system: RXF 393 renal
SF-268 CNS = test system: SF-268 CNS
SF-295 CNS = test system: SF-295 CNS
SF-539 CNS = test system: SF-539 CNS
UACC-257 melanoma = test system: UACC-257 melanoma
M14 melanoma = test system: M14 melanoma
COLO 205 colon = test system: COLO 205 colon

Measured: growth

Cc1cc(Cl)ccc1Nc1nc(C(F)(F)F)ccc1C(=O)N/N=C/c1ccc([N+](=O)[O-])cc1
active: NCI-H23 lung -1.74% | NCI-H226 lung 6.08% | NCI-H322M lung -18.6% | HOP-62 NSCLC -33.6% | NCI-H460 lung -34.3% | HOP-92 NSCLC -31.6% | NCI-H522 lung -13.3% | A549/ATCC NSCLC -15.3% | 786-0 renal -61.2% | DU-145 prostate 5.82% | K-562 leukemia -1.48% | MALME-3M melanoma -13.5% | MDA-MB-231 breast -51.5% | RXF 393 renal 5.4% | SF-295 CNS -56.4% | SF-539 CNS 3.77% | UACC-257 melanoma -13.1%
inactive: SF-268 CNS 13.8% | M14 melanoma 26.9%

CCCCNC(=O)Oc1ccc(/C(=C(/CC)Cc2ccccc2)c2ccc(OCCN3CCCCCC3)cc2)cc1
inactive: NCI-H23 lung 57.4% | NCI-H226 lung 83.4% | NCI-H322M lung 85.4% | HOP-62 NSCLC 74.8% | HOP-92 NSCLC 36% | NCI-H522 lung 30.4% | A549/ATCC NSCLC 39.5% | 786-0 renal 36.6% | DU-145 prostate 49.9% | MDA-MB-231 breast 43.3% | RXF 393 renal 16.7% | SF-268 CNS 61% | SF-295 CNS 91.9% | UACC-257 melanoma 34.3%
active: NCI-H460 lung -59.8% | K-562 leukemia -24.8% | MALME-3M melanoma -58.3% | SF-539 CNS -30.2% | M14 melanoma -19.3%

CC(C)(C)n1cc(-c2ccnc(NCCNS(=O)(=O)c3cccc4ccccc34)c2)c(-c2cccc(F)c2)n1
active: NCI-H23 lung 0.565% | NCI-H226 lung -25.7% | NCI-H460 lung -26.9% | HOP-92 NSCLC -19.3% | NCI-H522 lung -38.9% | 786-0 renal -91.4% | DU-145 prostate 4.18% | K-562 leukemia -30% | MALME-3M melanoma -73.1% | MDA-MB-231 breast -8.01% | RXF 393 renal -52.3% | SF-295 CNS -68.7% | SF-539 CNS -74.8% | UACC-257 melanoma -8.81% | M14 melanoma -19%
inactive: NCI-H322M lung 20.8% | HOP-62 NSCLC 26.4% | A549/ATCC NSCLC 16.3% | SF-268 CNS 29.5%

O=Nc1c(-c2c(O)[nH]c3ncccc23)[nH]c2ccccc12
inactive: NCI-H23 lung 69.7% | NCI-H226 lung 78.6% | NCI-H322M lung 30.7% | HOP-62 NSCLC 45.9% | NCI-H460 lung 52.2% | HOP-92 NSCLC 54% | NCI-H522 lung 47.6% | A549/ATCC NSCLC 46.6% | 786-0 renal 43.3% | DU-145 prostate 62.2% | K-562 leukemia 53.3% | MALME-3M melanoma 91% | MDA-MB-231 breast 78.6% | RXF 393 renal 29.4% | SF-268 CNS 66.2% | SF-295 CNS 94.9% | SF-539 CNS 50.3% | UACC-257 melanoma 92.6% | M14 melanoma 56.4%

Clc1ccc2c(c1)N(c1ncnc3ccc(-c4cnc5[nH]ncc5c4)cc13)CC2
active: HOP-92 NSCLC -1.84% | RXF 393 renal -10.5%
inactive: NCI-H23 lung 52.5% | NCI-H226 lung 24.4% | NCI-H322M lung 11.8% | HOP-62 NSCLC 24.4% | NCI-H460 lung 20.1% | NCI-H522 lung 40.2% | 786-0 renal 18.1% | COLO 205 colon 31.1% | DU-145 prostate 22.4% | K-562 leukemia 51.1% | MALME-3M melanoma 40.2% | MDA-MB-231 breast 27.3% | SF-268 CNS 35.1% | SF-295 CNS 23.1% | SF-539 CNS 24.9% | UACC-257 melanoma 44.3% | M14 melanoma 43.4%

Cn1cc(-c2nc(-c3c[nH]c4ccncc34)cs2)c2ccccc21
inactive: NCI-H23 lung 86% | NCI-H226 lung 87.6% | NCI-H322M lung 82.5% | HOP-62 NSCLC 60.4% | HOP-92 NSCLC 53.9% | NCI-H522 lung 66.8% | 786-0 renal 77.3% | DU-145 prostate 44% | MALME-3M melanoma 54% | MDA-MB-231 breast 25.2% | RXF 393 renal 70.8% | SF-268 CNS 77.3% | SF-295 CNS 65.5% | SF-539 CNS 78.7% | UACC-257 melanoma 91.2%
active: NCI-H460 lung -37.7% | COLO 205 colon -67.3% | K-562 leukemia -33.2% | M14 melanoma -71.5%

C=C(C)[C@@H]1CC[C@]2(C(=O)NCCNCCN)CC[C@]3(C)[C@H](CC[C@@H]4[C@@]5(C)C/C(=C/c6ccncc6)C(=O)C(C)(C)[C@@H]5CC[C@]43C)[C@@H]12
inactive: NCI-H23 lung 97.2% | NCI-H226 lung 100% | NCI-H322M lung 94.2% | HOP-62 NSCLC 101% | NCI-H460 lung 99.2% | HOP-92 NSCLC 75.5% | NCI-H522 lung 94.7% | A549/ATCC NSCLC 99.9% | 786-0 renal 90.2% | DU-145 prostate 106% | K-562 leukemia 86.4% | MALME-3M melanoma 106% | MDA-MB-231 breast 96.7% | RXF 393 renal 103% | SF-268 CNS 88.5% | SF-295 CNS 100% | SF-539 CNS 95.1% | UACC-257 melanoma 105% | M14 melanoma 89.8%

CN(CCOc1ccc(C#N)cc1)CCOc1ccc(C#N)cc1
inactive: NCI-H23 lung 56.5% | NCI-H226 lung 62% | NCI-H322M lung 87.1% | HOP-62 NSCLC 46% | NCI-H460 lung 120% | NCI-H522 lung 86.6% | A549/ATCC NSCLC 60.2% | 786-0 renal 26.3% | COLO 205 colon 52.1% | DU-145 prostate 94.3% | K-562 leukemia 101% | MALME-3M melanoma 76.5% | MDA-MB-231 breast 71.2% | RXF 393 renal 53.7% | SF-268 CNS 103% | SF-295 CNS 483% | SF-539 CNS 96.1% | UACC-257 melanoma 65.8% | M14 melanoma 65.2%

Cc1oc(-c2ccc(Cl)cc2)nc1/C=C/C(=O)c1ccccc1
inactive: NCI-H23 lung 98.8% | NCI-H226 lung 88.4% | NCI-H322M lung 101% | HOP-62 NSCLC 110% | NCI-H460 lung 103% | NCI-H522 lung 93.1% | A549/ATCC NSCLC 99.1% | 786-0 renal 96.4% | COLO 205 colon 114% | DU-145 prostate 109% | K-562 leukemia 99.1% | MALME-3M melanoma 97.6% | MDA-MB-231 breast 101% | RXF 393 renal 106% | SF-268 CNS 97.1% | SF-295 CNS 99.9% | SF-539 CNS 99.5% | UACC-257 melanoma 106%

COC(=O)c1n[nH]c2ccc3nc(-c4cn[nH]c4C(F)(F)F)c4c(c3c12)CCCC4
active: COLO 205 colon 3.9%
inactive: NCI-H23 lung 56% | NCI-H226 lung 51.6% | NCI-H322M lung 45.1% | HOP-62 NSCLC 46.9% | NCI-H460 lung 29.3% | HOP-92 NSCLC 30.9% | NCI-H522 lung 23.6% | 786-0 renal 35.5% | DU-145 prostate 49.1% | K-562 leukemia 72.9% | MALME-3M melanoma 28.9% | MDA-MB-231 breast 38.6% | RXF 393 renal 37.9% | SF-268 CNS 54.8% | SF-295 CNS 48.7% | SF-539 CNS 27.4% | UACC-257 melanoma 28.9% | M14 melanoma 11%

Cc1nn(-c2ccccc2)c(Oc2ccccn2)c1-c1nc2ccccc2s1
inactive: NCI-H23 lung 87.7% | NCI-H226 lung 93.8% | NCI-H322M lung 93.3% | HOP-62 NSCLC 112% | NCI-H460 lung 106% | NCI-H522 lung 82.2% | A549/ATCC NSCLC 92.9% | 786-0 renal 104% | COLO 205 colon 110% | DU-145 prostate 98.6% | K-562 leukemia 90.7% | MALME-3M melanoma 103% | MDA-MB-231 breast 124% | RXF 393 renal 86.1% | SF-268 CNS 92.9% | SF-295 CNS 115% | SF-539 CNS 108% | UACC-257 melanoma 98% | M14 melanoma 108%

COc1ccc2c(O)c(/C=C3\N=Nc4ncccc43)oc2c1C[C@H]1CCNC[C@H]1F
active: NCI-H23 lung -3.41% | NCI-H226 lung 1.06% | NCI-H322M lung 9.44% | HOP-62 NSCLC 5.59% | NCI-H460 lung -26% | NCI-H522 lung -13.5% | A549/ATCC NSCLC 0.136% | 786-0 renal -18.6% | COLO 205 colon -51.8% | DU-145 prostate 7.19% | K-562 leukemia 1.73% | MALME-3M melanoma -21.6% | MDA-MB-231 breast -6.95% | RXF 393 renal -44.4% | SF-268 CNS -5.68% | SF-539 CNS -29.9% | UACC-257 melanoma -6.32% | M14 melanoma -40.9%
inactive: SF-295 CNS 18.9%

C#CCOc1ccc2ncnc(Nc3cccc(NC(=O)C=C)c3)c2c1
inactive: NCI-H23 lung 80.7% | NCI-H226 lung 76.2% | NCI-H322M lung 61.1% | HOP-62 NSCLC 63.6% | NCI-H460 lung 65.1% | HOP-92 NSCLC 66.1% | NCI-H522 lung 50.3% | 786-0 renal 56.4% | DU-145 prostate 54% | K-562 leukemia 70.6% | MALME-3M melanoma 73.9% | MDA-MB-231 breast 58.1% | SF-268 CNS 55.9% | SF-295 CNS 91.6% | SF-539 CNS 59.2% | UACC-257 melanoma 69.5% | M14 melanoma 62.8%
active: RXF 393 renal 6.44%

Cc1ccc(S(=O)(=O)N2CCCC2CO)cc1 (stereo not drawn)
inactive: NCI-H23 lung 84.9% | NCI-H226 lung 99.9% | NCI-H322M lung 93.6% | HOP-62 NSCLC 188% | NCI-H460 lung 99.9% | NCI-H522 lung 90.7% | A549/ATCC NSCLC 103% | 786-0 renal 100% | COLO 205 colon 103% | DU-145 prostate 104% | K-562 leukemia 114% | MALME-3M melanoma 83.8% | MDA-MB-231 breast 100% | RXF 393 renal 103% | SF-268 CNS 101% | SF-295 CNS 112% | SF-539 CNS 94.4% | UACC-257 melanoma 107% | M14 melanoma 95.1%

O=CC1(C2(C=O)c3ccccc3-c3ccccc32)c2ccccc2-c2ccccc21
active: NCI-H23 lung -28.8% | NCI-H226 lung -47.2% | NCI-H322M lung -20.9% | HOP-62 NSCLC -76.3% | NCI-H460 lung -46.9% | NCI-H522 lung -84.5% | A549/ATCC NSCLC -50.5% | 786-0 renal -84.4% | COLO 205 colon -56% | DU-145 prostate -63.3% | K-562 leukemia -13.6% | MALME-3M melanoma -71.8% | MDA-MB-231 breast -12.5% | RXF 393 renal -61.4% | SF-268 CNS -46.9% | SF-295 CNS -59.8% | SF-539 CNS -64.5% | UACC-257 melanoma -76.1% | M14 melanoma -67.1%
